# Several values for one entry are separate records, joined by “and”; a condition that tells them apart may be missing. Equal entries are not always repeated. Records with an inconclusive call do not appear. A call without a number means that no potency is given here. A number with no mark means an inactive call. Activity calls are given as the source filed them. The call rests on the fitted dose curve; in most records, active means well fitted inhibition curve with a large enough effect; inconclusive means small, poorly fitted or top-dose-only effect; inactive means flat fitted curve, though single readings scatter.
# Assays:
# PC26 = assay: qHTS profiling for inhibitors of Plasmodium falciparum proliferation (AID 504749); conditions: P. falciparum in erythrocytes, SYBR Green DNA, 72 h; series mostly up to 28.7 µM
# Procedure, shortened: (§1)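 In a 72 h erythrocytic culture (37 C, humidified, 5% CO2) at 2.5% hematocrit and 0.3% starting parasitemia, compounds were tested; SYBR Green I in detergent lysis buffer stained parasite DNA overnight.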
# PC49 = assay: as above; conditions: P. falciparum in erythrocytes, SYBR Green DNA, 72 h; series mostly up to 28.7 µM
# Procedure, shortened: as §1
# SC27B = assay: as above; conditions: P. falciparum in erythrocytes, SYBR Green DNA, 72 h; series mostly up to 28.7 µM
# Procedure, shortened: as §1
# TAB109 = assay: as above; conditions: P. falciparum in erythrocytes, SYBR Green DNA, 72 h; series mostly up to 28.7 µM
# Procedure, shortened: as §1
# TAB113 = assay: as above; conditions: P. falciparum in erythrocytes, SYBR Green DNA, 72 h; series mostly up to 28.7 µM
# Procedure, shortened: as §1
# TAB165 = assay: as above; conditions: P. falciparum in erythrocytes, SYBR Green DNA, 72 h; series mostly up to 28.7 µM
# Procedure, shortened: as §1
# KB-3-1 = assay: Cytotoxic Profiling of Annotated Libraries Using Quantitative High-Throughput Screening (AID 1296008); conditions: Five cell lines viability, CellTiter-Glo ATP luminescence, 48-72 h; max response: hits give low values
# Procedure, shortened: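 Cytotoxicity was measured as CellTiter-Glo ATP luminescence, read after 10 min at room temperature. Compound treatment of the cells lasted 48 or 72 hr at 37 degrees Celsius in a qHTS format.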
# W2 = assay: qHTS profiling for inhibitors of Plasmodium falciparum proliferation (AID 504749); conditions: P. falciparum in erythrocytes, SYBR Green DNA, 72 h; series mostly up to 28.7 µM
# Procedure, shortened: as §1
# Further: nearly all actives have a fitted effect of over 60% in size.
# Potency means the concentration at half of the fitted maximal effect.
Structure (SMILES),Potency (PC26),Potency (PC49),Potency (SC27B),Potency (TAB109),Potency (TAB113),Potency (TAB165),max response (KB-3-1),Potency (W2),Potency (KB-3-1)
CCCCCCCCCCCCCCCCCC[N+](C)(C)CCC[Si](OC)(OC)OC,inactive,inactive,inactive,inactive,inactive,inactive,8.62%,,
CO/N=C(/C(=O)N[C@@H]1C(=O)N2C(C(=O)O)=C(COC(N)=O)CS[C@H]12)c1ccco1,inactive,inactive,inactive,inactive,inactive,inactive,-4.54% and -18.4%,,
C=CC(C)(O)CC/C=C(\C)CCC=C(C)C (stereo not given),inactive,inactive,inactive,inactive,inactive,inactive,0.0537%,,
Cc1cccc(C)c1NC(=O)C1CCCCN1C (stereo not given),inactive,inactive,inactive,inactive,inactive,inactive,-1.09%,,
Cc1cc(C)c(NC(=O)C[C@H](CC(=O)O)c2cccc3ccccc23)c(C(=O)N2CCC3(CCCC3)CC2)c1,inactive,inactive,inactive,inactive,inactive,inactive,-2.39%,,
S=C=Nc1ccc(N=C=S)cc1,inactive,inactive,inactive,inactive,inactive,inactive,-15.9%,,
CS(=O)(=O)OCC(O)C(O)COS(C)(=O)=O (stereo not given),inactive,inactive,inactive,inactive,inactive,inactive,-18.1%,,
CCCCC[C@H](O)/C=C/[C@H]1[C@H](O)CC(=O)[C@@H]1C/C=C\CCCC(=O)O,inactive,inactive,inactive,inactive,inactive,inactive,7.78%,,
O=[N+]([O-])c1c(Cl)cccc1-c1c[nH]cc1Cl,inactive,inactive,inactive,inactive,inactive,inactive,2.84%,,
CCCCC,inactive,inactive,inactive,inactive,inactive,inactive,7.19%,,
O=C(OCc1ccccc1)c1cccnc1,inactive,inactive,inactive,inactive,inactive,inactive,-9.74%,,
C[C@]12CCC(=O)C[C@@H]1CC[C@@H]1[C@@H]2CC[C@]2(C)C=CC[C@@H]12,inactive,inactive,inactive,inactive,inactive,inactive,-14.2%,,
O=C(O)c1cc(N=Nc2ccc(O)c(C(=O)O)c2)ccc1O,inactive,inactive,inactive,inactive,inactive,inactive,-1.02%,,
O=P(O)(O)OP(=O)(O)OP(=O)(O)O,inactive,inactive,inactive,inactive,inactive,inactive,-3.72%,,
Cc1ncc(COP(=O)(O)O)c(CN)c1O,inactive,inactive,inactive,inactive,inactive,inactive,-6.16%,,
O=C(NCCNCC(O)COc1ccc(O)cc1)N1CCOCC1 (stereo not given),inactive,inactive,inactive,inactive,inactive,inactive,1.66%,,
CC/C=C\C/C=C\C/C=C\C/C=C\C/C=C\CCCC(=O)O,inactive,inactive,inactive,inactive,inactive,inactive,-1.96%,,
O=C(O)CC/C=C\CC[C@@H]1[C@@H](N2CCCCC2)[C@@H](O)C[C@@H]1OCc1ccc(-c2ccccc2)cc1,inactive,inactive,inactive,inactive,inactive,inactive,-15.9%,,
CC(C)[C@@H](N)C(=O)O,inactive,inactive,inactive,inactive,inactive,inactive,-13.9%,,
CN(Cc1ccccc1)Cc1ccccc1,inactive,inactive,inactive,inactive,inactive,inactive,19.7%,,
CCCCCCCCCCCCCCCCCCCCCC(=O)Nc1ccn([C@@H]2O[C@H](CO)[C@@H](O)[C@@H]2O)c(=O)n1,inactive,inactive,inactive,inactive,inactive,inactive,3.81%,,
Cc1c(C)c2c(c(C)c1OC(=O)CCC(=O)O)CC[C@@](C)(CCC[C@H](C)CCC[C@H](C)CCCC(C)C)O2,inactive,inactive,inactive,inactive,inactive,inactive,3.34%,,
O=C(O)c1ccc(NC(=O)[C@H](Cc2ccc(O)cc2)NC(=O)c2ccccc2)cc1,inactive,inactive,inactive,inactive,inactive,inactive,7.82%,,
NC(N)=NCC1COc2ccccc2O1 (stereo not given),inactive,inactive,inactive,inactive,inactive,inactive,-6.36%,,
COC(=O)[C@@H](N)CS,inactive,inactive,inactive,inactive,inactive,inactive,-3.99%,,

Structure (SMILES),Potency (PC26),Potency (PC49),Potency (SC27B),Potency (TAB109),Potency (TAB113),Potency (TAB165),max response (KB-3-1),Potency (W2),Potency (KB-3-1)
CCN(CC)CCOc1ccccc1OC,inactive,inactive,inactive,inactive,inactive,inactive,3.77%,,
O=[n+]1ccn([O-])c2ccccc21,inactive,inactive,inactive,inactive,inactive,inactive,-0.645%,,
OC/C=C/c1ccccc1,inactive,inactive,inactive,inactive,inactive,inactive,-5.63%,,
COC(=O)c1ccccc1O,inactive,inactive,inactive,inactive,inactive,inactive,-4.17%,,
COc1ccccc1N1CCN(CCCC(=O)c2ccc(F)cc2)CC1,inactive,inactive,inactive,inactive,inactive,inactive,-4.67%,,
O=C(NNCS(=O)(=O)O)c1ccncc1,inactive,inactive,inactive,inactive,inactive,inactive,-1.07%,inactive,
CCN(CC)CCCC(C)Nc1cc(/C=C/c2ccccc2Cl)nc2cc(Cl)ccc12 (stereo not given),5360 nM (active),8910 nM (active),2820 nM (active),2510 nM (active),1780 nM (active),2240 nM (active),0.54%,601 nM (active),
NC(=O)Oc1ccc(Cc2ccccc2)cc1,inactive,inactive,inactive,inactive,inactive,inactive,11.9%,inactive,
CN(C)CCOc1ccc(/C(=C(/CCCl)c2ccccc2)c2ccccc2)cc1,inactive,inactive,inactive,inactive,inactive,inactive,-3.21%,inactive,
CC(=O)Oc1cc(C(F)(F)F)ccc1C(=O)O,inactive,inactive,inactive,inactive,inactive,inactive,0.097%,inactive,
C[C@@](Cc1ccc(O)c(O)c1)(NN)C(=O)O,inactive,inactive,inactive,inactive,inactive,inactive,2.59%,inactive,
Cc1cc(=O)c(C(=O)N[C@@H](C(=O)N[C@@H]2C(=O)N3C(C(=O)O)=C(CSc4nnnn4C)CS[C@H]23)c2ccc(O)cc2)c[nH]1,inactive,inactive,inactive,inactive,inactive,inactive,0.794%,inactive,
C=CC(=O)O,inactive,inactive,inactive,inactive,inactive,inactive,-9.21%,inactive,
CN1CCC(OC(=O)C(Oc2ccc(Cl)cc2)Oc2ccc(Cl)cc2)CC1,inactive,inactive,inactive,inactive,inactive,inactive,-2.63%,inactive,
C=CCN1CCCC1CNC(=O)c1cc(S(N)(=O)=O)cc(OC)c1OC (stereo not given),inactive,inactive,inactive,inactive,inactive,inactive,5.61%,inactive,
O=P(O)(O)O,inactive,inactive,inactive,inactive,inactive,inactive,2.99%,inactive,
C=Cc1ccc(S(=O)(=O)O)cc1,inactive,inactive,inactive,inactive,inactive,inactive,36.9%,inactive,
CCOC(=O)c1c[nH]c2cc(OCC(C)C)c(OCC(C)C)cc2c1=O,120 nM (active),141 nM (active),100 nM (active),89.1 nM (active),112 nM (active),70.8 nM (active),5.44%,53.6 nM (active),
CC(=O)Nc1ccc(OC(C)=O)cc1,inactive,inactive,inactive,inactive,inactive,inactive,6.1%,inactive,
O=P(O)(O)OC[C@H](O)CO,inactive,inactive,inactive,inactive,inactive,inactive,-16.7%,inactive,
N=C(N)n1cccn1,inactive,inactive,inactive,inactive,inactive,inactive,3.42%,inactive,
CN(C)c1ccc(C(=C2C=CC(=[N+](C)C)C=C2)c2c(O)c(S(=O)(=O)[O-])cc3cc(S(=O)(=O)O)ccc23)cc1,inactive,inactive,inactive,inactive,inactive,inactive,,inactive,14600 nM (active)
CC(=O)[O][Al][O]C(C)=O,inactive,inactive,inactive,inactive,inactive,inactive,-5.29%,inactive,
CC(/C=C/C=C(\C)C(=O)O[C@@H]1O[C@H](CO[C@@H]2O[C@H](CO)[C@@H](O)[C@H](O)[C@H]2O)[C@@H](O)[C@H](O)[C@H]1O)=C\C=C\C=C(C)\C=C\C=C(/C)C(=O)O[C@@H]1O[C@H](CO[C@@H]2O[C@H](CO)[C@@H](O)[C@H](O)[C@H]2O)[C@@H](O)[C@H](O)[C@H]1O,inactive,inactive,inactive,inactive,inactive,inactive,1.72%,inactive,
Cc1ccc(S(=O)(=O)O)cc1C,inactive,inactive,inactive,inactive,inactive,inactive,7.06%,inactive,

# Source: PubChem BioAssay (NCATS)
